LMP1 NFkB inh – Epstein-Barr LMP1 NF-kappaB reporter inhibition; LMP1-induced NF-kappaB luciferase reporter cells, luminescence; inhibition, % at 12.5 µM; 350,000 compounds, 0.69% hits; AID 504558; in the data active means inhibition above about 41%
LGR2 antag – inhibitors of bursicon-induced Drosophila LGR2 receptor cAMP signaling; 380,000 compounds, 0.35% hits; inhibition, % at 9.99 µM; HEK293 LGR2, CRE-luciferase, bursicon-stimulated, 4 h; AID 720647;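 active means drop in luminescence signal, shown as inhibition above about 50% in the replicate tests, limit read from the data, passing the limit was not always enough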;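 further: agonist challenge used bursicon conditioned medium at about half maximal strength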
TROY signal inh – TROY signaling inhibition; Q293 LMP1-TROYcd NF-kB luciferase reporter, 4 h; 360,000 compounds, 0.98% hits; inhibition, % at 10 µM;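 active means compounds whose plate-normalised and pattern-corrected inhibition of the luciferase reporter signal at the single screening dose is 50% or more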
EWS-Fli inh – EWS/Fli transcriptional activity inhibition. 350,000 compounds, 0.67% hits. A673 NR0B1-luciferase reporter, viability-normalised. inhibition, % at 12.6 µM. AID 651661;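 active means mean inhibition of at least 50% after viability correction, with every replicate also passing that limit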;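 further: firefly luciferase signal divided by Alamar Blue viability fluorescence both relative to DMSO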
TWEAK Fn14 block – inhibitors of TWEAK-Fn14 interaction signaling. inhibition, % at 10 µM. 360,000 compounds, 2% hits. TWEAK-stimulated Fn14 reporter cells, luciferase luminescence, 8 h; in the data active means inhibition above about 50%
Each line names hits and unclear results; the compound was inactive in the other large screens. An excerpt weighted towards active compounds, which were near 2.6% of everything screened.

C[C@@H]1CN([C@H](C)CO)C(=O)c2cc(C#C[C@@H](C)O)cnc2O[C@@H]1CN(C)C(=O)Nc1ccc(C(F)(F)F)cc1	none (no result: LMP1 NFkB inh, TROY signal inh, TWEAK Fn14 block)
O=C1CC(c2ccco2)Cc2nc(Nc3nc(-c4ccccc4)c4ccccc4n3)ncc21 (configuration not stated)	LMP1 NFkB inh 77 (no result: LGR2 antag, EWS-Fli inh)
CC(C)C(=O)N=C1NC(=O)CS1	none
CCCNC(=O)N1[C@H](CO)[C@H](c2ccc(-c3ccccc3F)cc2)[C@@H]1C#N	none (no result: LMP1 NFkB inh, TROY signal inh, TWEAK Fn14 block)
COc1ccc(N=Nc2ccc3ccccc3c2)c(O)c1	LGR2 antag 60, TROY signal inh 63, TWEAK Fn14 block 81
Cc1nc2cc(-c3ccccc3)sc2c(=O)n1N	LMP1 NFkB inh 74, LGR2 antag 98, TROY signal inh 79, EWS-Fli inh 76, TWEAK Fn14 block 95
COc1cc(/C=C2\SC(=O)N(CCN)C2=O)ccc1OS(=O)(=O)c1cc(C)ccc1C	LGR2 antag 81.9
COC(=O)c1ccc(Cn2cc(/C=C\[N+](=O)[O-])c3ccccc32)o1	EWS-Fli inh 68
O=C(O)CCn1nnc(-c2cccs2)n1	none (no result: LGR2 antag, EWS-Fli inh)
Oc1c(Cl)cc(CN2CCCCC2)c2cccnc12	LMP1 NFkB inh 62.9 (no result: LGR2 antag, EWS-Fli inh)
CC(=O)NC(CCS(C)(=O)=O)C(=O)Nc1ccccc1 (configuration not stated)	none
O=C(NNc1nc2ccccc2s1)c1ccccc1F	TROY signal inh 69
CN(C)c1ccc(N=C/C=C2\N(C)c3ccccc3C2(C)C)cc1	TWEAK Fn14 block 51 (no result: LGR2 antag, EWS-Fli inh)
O=C(OCC(=O)N1CCCC1=O)c1nc(Cl)c(Cl)c(Cl)c1Cl	TROY signal inh 56, TWEAK Fn14 block 91
O=C1/C(=C/c2cccc([N+](=O)[O-])c2)CCc2ccccc21	TWEAK Fn14 block 93 (no result: EWS-Fli inh)
O=C(OCCN1C(=O)c2cccc3c(N4CCOCC4)ccc(c23)C1=O)c1ccccc1Cl	LGR2 antag 75.6, TROY signal inh 73.4, TWEAK Fn14 block 104.1 (no result: EWS-Fli inh)
CN1CCN(c2ccc(-c3cccc(NC(=O)COc4ccc(Cl)cc4)c3)nn2)CC1	none
COc1ccc(S(=O)(=O)N(C)C[C@@H]2Oc3ccc(NS(=O)(=O)c4ccc(Cl)cc4)cc3C(=O)N([C@H](C)CO)C[C@@H]2C)cc1	none (no result: LMP1 NFkB inh, TROY signal inh, TWEAK Fn14 block)
COc1ccc(C(=O)Oc2c(CN3CCOCC3)cc(Cl)c3cccnc23)cc1	none (no result: LGR2 antag, EWS-Fli inh)
CN(C)C(=O)c1cccc(-c2ccc([C@@H]3[C@@H](CO)N4C(=O)CN(C(=O)CC5CC5)C[C@@H]34)cc2)c1	none (no result: LMP1 NFkB inh, TROY signal inh, EWS-Fli inh, TWEAK Fn14 block)
Cc1ccccc1S(=O)(=O)N1[C@@H]2CNC[C@H]1C2c1ccc(-c2ccc(C(=O)N(C)C)cc2)cc1 (some centres not stated)	none (no result: LMP1 NFkB inh, TROY signal inh, TWEAK Fn14 block)
CN1C(=O)c2cc(NC(=O)C3CC3)ccc2OC[C@H]2O[C@@H](CC(=O)Nc3ccc(F)cc3)CC[C@@H]21	none (no result: LMP1 NFkB inh, TROY signal inh, TWEAK Fn14 block)
Cc1c(Cl)c([N+](=O)[O-])nn1CC(=O)NC(C)c1ccccc1 (configuration not stated)	none
COc1cccc2c1C(=O)O/C2=C/c1ccc2c(c1)OCO2	LGR2 antag 62, TWEAK Fn14 block 63 (no result: EWS-Fli inh)
C[C@@H]1CN([C@H](C)CO)C(=O)c2cc(-c3cccnc3)cnc2O[C@H]1CN(C)C(=O)C1CCOCC1	none (no result: LMP1 NFkB inh, TROY signal inh, TWEAK Fn14 block)
COc1ccc(C(=O)/C=C/Sc2nc3ccccc3o2)cc1	EWS-Fli inh 55, TWEAK Fn14 block 61
COc1ccc(-c2csc(NC(=O)C3CC(=O)N(c4ccc5c(c4)OCCO5)C3)n2)cc1 (configuration not stated)	TROY signal inh 55, TWEAK Fn14 block 85 (no result: EWS-Fli inh)
C=CCn1c(N)c(C(=O)OC(C)CC)c2nc3ccccc3nc21 (configuration not stated)	none (no result: LGR2 antag, EWS-Fli inh)
Oc1c(I)cc(I)c2cccnc12	EWS-Fli inh 51.8 (no result: LGR2 antag)
COc1ccc(C(=O)N/C(N)=N/c2nc3ccccc3o2)cc1	none (no result: LGR2 antag, EWS-Fli inh)
Cc1ccnc(NC(=O)/C=C/c2ccccc2Cl)c1	TWEAK Fn14 block 64
Oc1ccc(CN2CCc3ccccc3C2)c2cccnc12	LMP1 NFkB inh 82 (no result: LGR2 antag, EWS-Fli inh)
Cc1c(NC(=S)NC(NC(=O)C(C)(C)C)C(Cl)(Cl)Cl)c(=O)n(-c2ccccc2)n1C (configuration not stated)	none
C=CCN(c1ccc(C(=O)Nc2ccc3c(c2)OCO3)cc1)S(C)(=O)=O	none
Nc1nc(N)nc(-c2cc(O)ccc2O)n1	none
COc1cccc(C(=O)Nc2ccc3c(c2)OC[C@H](C)N(C(=O)C2CCCC2)C[C@H](C)[C@@H](OC)CN(C)C3=O)c1	none (no result: LMP1 NFkB inh, TROY signal inh, TWEAK Fn14 block)
COc1ccc(OCCCCn2c(CO)nc3ccccc32)cc1	TWEAK Fn14 block 69
CCc1ccc(-c2cc(C(=O)Nn3cnnc3)c3ccccc3n2)cc1	LMP1 NFkB inh 77, EWS-Fli inh 78, TWEAK Fn14 block 59
